# The sample as a whole holds a higher share of hits than the screen did.
# Ba CapD inh: CapD enzyme inhibition | purified CapD enzyme, fluorescence intensity read-out; stronger effect = lower value | z-score (concentration not given with the values) | 0.23% of 140,000 active | AID 492967; in the data active = z-score mostly below about -2.9, no sharp cut-off; inactive = mostly above about -1.9
# Active calls of the source: *; ! = a repeat was not active.
SMILES,Ba CapD inh
O=C(O)Cn1c(O)c(C=Nc2ccccc2)sc1=S,-7.4*
Cc1ccc(C)n1-c1ccccc1C1C=NNC1=O (stereo not drawn),-4.1*
COc1cccc(/C=C2/CCC/C(=C\c3cccc(OC)c3OC)C2=O)c1OC,0.33
N#CC(C#N)=C(N)/C(C#N)=C/c1c[nH]c2ccccc12,-3*
O=c1c2ccc(N/N=C/c3c4ccccc4cc4ccccc34)c3cccc(c32)c2nc3ccccc3n12,-0.14
NC(=O)c1oc2ccccc2c1NC(=O)c1cccs1,0.76
O=C(Nc1ncnc2sc3c(c12)CCCC3)c1ccc(F)cc1,0.5
Cn1cccc1/C=C1\SC(=S)NC1=O,-4.3*
COc1cccc(C(=O)NCC(=O)N/N=C/c2ccc([N+](=O)[O-])s2)c1,-0.79
COc1ccc(C2CCCCC2)cc1,0.46
O=S(=O)(Cc1ccccc1)N/N=C/c1ccc2c(c1)OCO2,-0.21
O=C(CSc1nc2sc3c(c2c(=O)n1-c1ccccc1)CCCC3)NCCCO,0
CSCCNC(=O)NCCNc1ccc([N+](=O)[O-])cn1,-0.42
O=C(O)c1ccc(NC(=O)c2ccc3c(c2)C(=O)N(Cc2ccco2)C3=O)cc1,-7.6*
O=C(CCc1nc2cccnc2n1-c1ccccc1)Nc1ccc2c(c1)OCO2,0.53
CCOC(=O)C1=C(C)NC(C(=O)NCCCN2CC(C)CC(C)C2)CS1 (stereo not drawn),-0.32
COc1ccc(-n2nc(C(=O)N(C)Cc3ccccc3)c3c4ccccc4n(C)c3c2=O)cc1,0.72
CC1(C)CC(=O)C2=C(C1)c1c(ccc3ncccc13)NC2c1ccc(-c2ccccc2)cc1 (stereo not drawn),37
O=C(O)/C=C\C(=O)Nc1ccccc1C(=O)O,5.8
CC(C)n1cc(-c2cnc3ccccc3n2)cn1,53
O=C(Nc1cccnc1Cl)c1noc2c1CCCCC2,0.13
CCc1nnc(NC(=O)CCCOc2ccccc2C)s1,0.02
COc1cc2[nH]c(=S)nc(Nc3ccc(NC(C)=O)cc3)c2cc1OC,2.8
COc1cc(CNc2ccccc2SC)ccc1O,7
Cc1cc(NS(=O)(=O)c2cccc(F)c2)n(-c2ccccc2)n1,-0.7
SMILES,Ba CapD inh
COc1cc(CNc2ccc(C)cc2)ccc1O,0.26
O=C(Nc1c(C(=O)N2CCOCC2)oc2ccccc12)c1cccs1,-3.6*
CC(=O)Nc1cc(C(=O)N2CCN(c3ccccc3)CC2)ccc1Sc1ccc(C)cc1,0.05
CCC(=O)N(c1ccccc1)C1C=CS(=O)(=O)C1 (stereo not drawn),-0.55
COc1ccc(C2/C(=C(\O)c3ccccc3)C(=O)C(=O)N2CCN2CCOCC2)cc1 (stereo not drawn),-0.94
COC(=O)C1C(=O)C2=C(CC1C)Nc1ccccc1NC2c1ccccc1C (stereo not drawn),-4*
COc1ccc(C(=O)ON2C(=O)CCC2=O)cc1,-1.1
O=C(C1=NNC2C(=O)N(c3ccccc3)C(=O)C12)c1cccnc1 (stereo not drawn),-0.72
Cc1nc2sc(C(N)=O)c(N)c2c(-c2ccccc2)c1C(=O)Nc1ccccc1,0.33
CCOC(=O)CCC(NS(=O)(=O)c1ccc(OC)c(OC)c1)C(=O)OCC (stereo not drawn),-0.78
COc1cc2[nH]c(=S)n(N(C(C)=O)C(C)=O)c(=O)c2cc1OC,-13*
Cc1ccc(C2CC(=O)C3=C(C2)Nc2ccccc2NC3c2cccnc2)cc1 (stereo not drawn),-4*
Cc1c(C(=O)N2CCN(c3ccc(Cl)cc3)CC2)oc2c1-c1[nH]ncc1CC2,1.4
Cc1cc(I)ccc1N1C(=O)C2C3c4ccccc4C(CO)(c4ccccc43)C2C1=O (stereo not drawn),0.26
Cc1ccc(C(=O)c2c(C)ccc3ccccc23)cc1C,-0.57
CCOC(=O)C1C(=O)NC(SCC(=O)Nc2ccccc2C)=C(C#N)C1c1ccccc1Cl (stereo not drawn),-0.11
COc1ccc([S+]2CCCCC2)cc1,-4.9*
COc1cc(C2Nc3ccc(Cl)cc3C(c3ccccc3)O2)cc(Br)c1OC (stereo not drawn),0.41
N=C1S/C(=C\c2ccco2)C(=O)N1c1ccc(Oc2ccccc2)cc1,-0.19
CS(=O)(=O)c1ccc(CN(Cc2ccccn2)C(=O)c2cccc(C(F)(F)F)c2)cc1,0.15
O=c1[nH]c2c(s1)C(c1ccccc1)C1C3CCC(C3)C1S2 (stereo not drawn),-0.12
Cc1ccc(C)c(C2=NN(c3ccccc3)C3(SC(c4ccccc4)=NN3c3ccc([N+](=O)[O-])cc3)c3ccccc32)c1 (stereo not drawn),-0.29
Cc1cccc(NCN2C(=O)CSC2=O)c1C,0.36
O=c1[nH]cnc2c1sc(=S)n2-c1ccccc1,-5.4*!
N#Cc1c(-c2ccc3c(c2)OCO3)cc(-c2ccccc2)nc1N,45
SMILES,Ba CapD inh
COc1cc(C2Nc3cc(C)ccc3NC3=C2C(=O)CC(c2ccccc2)C3)cc(OC)c1OC (stereo not drawn),-0.49
CCOCCOC(=O)C1=C(C)NC2=C(C(=O)CC(c3ccc(Cl)cc3)C2)C1c1cc2c(cc1Cl)OCO2 (stereo not drawn),9.3
COc1ccc(C(Cc2ccncc2)Oc2nc(C)cc(C)n2)cc1 (stereo not drawn),-0.28
COC(=O)c1ccccc1NC(=O)c1cc(-c2ccco2)on1,0.52
O=C1OC(/C(=C\Nc2ccc(Oc3ccccc3)cc2)[N+](=O)[O-])c2ccccc21 (stereo not drawn),0.05
CN1C(=O)/C(=c2/[nH][nH]c(=O)/c2=C\C=C\c2ccccc2)C(=O)c2ccccc21,-5.2*
O=C(O)c1cccc(-c2ccc(/C=C3/SC(=O)N(c4ccccc4)C3=O)o2)c1,18
O=C(N/N=C/c1ccc(Br)cc1)c1ccc([N+](=O)[O-])o1,-1.5
Cc1ccc(/C=C2\CC/C(=C\c3ccc(C)o3)C2=O)o1,1.2
COc1ccc(-c2nc3c(sc(=S)n3-c3ccccc3)c(=O)[nH]2)cc1,0.71
Cc1ccc(S(=O)(=O)c2nc(C)oc2N(C)C)cc1,-3*
CC(C)(C)OC(=O)NC(COC(=O)N1CCC(C(O)(c2ccccc2)c2ccccc2)CC1)CC1CCCCC1 (stereo not drawn),0.2
Cc1ccccc1NC(=O)/C=C/c1ccc(OCc2c(F)cccc2Cl)cc1,-0.23
COc1ccc(/C=N/c2nc3ccc(Br)cc3s2)cc1,-0.79
CC(C)(C)c1ccc(C(=O)c2ccc3c(c2)CCC3)cc1,-0.67
O=C(CSc1nc2ccccc2n1S(=O)(=O)c1ccccc1)Nc1ccc(Br)cc1F,-0.48
CC1CCc2onc(C(=O)N(C)c3ccccc3)c2C1 (stereo not drawn),-0.3
O=C(N/N=C/c1ccccc1C(=O)O)c1ccc([N+](=O)[O-])o1,-2
c1ccc2c(OCc3nn[nH]n3)cccc2c1,0.56
Oc1[nH]c(=S)sc1C=Nc1ccccc1,0.18
CCOC(=O)C1=C(C)NC2=C(C(=O)C(C(=O)OC)C(C)C2)C1c1ccccc1 (stereo not drawn),-0.43
COc1ccc(-n2nc(C(=O)N(C)c3ccccc3)c3c4ccccc4n(C)c3c2=O)cc1,-4.3*
O=C(N/N=C/c1ccccn1)c1ccc([N+](=O)[O-])o1,-4.3*
O=C(NCc1cccs1)c1cc(-c2ccco2)on1,0.18
Cc1ccc2c(c1)-c1c(ssc1=S)C(C)(C)N2C(=O)c1ccc(C(F)(F)F)cc1,0.16
SMILES,Ba CapD inh
Cc1onc(-c2c(Cl)cccc2Cl)c1C(=O)N1CCN(c2ncnc3scc(-c4ccccc4)c23)CC1,-0.035
O=C(NCc1n[nH]c(=S)n1-c1ccccc1)c1ccccc1,0.3
N#Cc1nccnc1N1CCN(C(c2ccccc2)c2ccccc2)CC1,0.54
COc1ccccc1C(=O)OC1CCN(C)CC1,0.055
CN1C(=O)C(=Cc2cccn2C(C)(C)C)C(=O)N(C)C1=S,0.2
COc1ccc(C(=O)N/N=C/c2cccc(OCc3ccccc3)c2)cc1OC,0.22
COc1ccccc1C(=O)ON1C(=O)CCC1=O,-5.5*
COc1ccc(-c2csc(C(=O)N3CCCCC3)c2)cc1,-0.21
CCOC(=O)c1ccc(Nc2nnc(-c3cc4c(ccc5ccccc54)oc3=O)s2)cc1,-1
